Shown are actives, neighbours in structure and some others; about 1.9% of the full set was active somewhere.
NSD2 inh: inhibitors of human histone methyltransferase NSD2. O96028. NSD2 peptide methylation, AlphaScreen, 120 min. inhibition, % at 12.5 µM. 0.54% of 310,000 active; in the data active = inhibition above about 50%
Pemphigus Ab inh: inhibitors of pemphigus antibody binding to human desmoglein-3; P32926; DSG3-coupled beads, scFv-anti-DSG3-GFP binding, flow cytometry; hits give low values; binding (percent of control), % at 10 µM; 0.48% of 310,000 active; AID 588358;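 active = binding more than 3 SD below its plate's average and above zero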;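 note: hits lower antibody fragment binding to DSG3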
ATG4B inh: blocks human ATG4B protease cleavage of LC3 substrate | Q9Y4P1 | ATG4B cleavage of LC3-PLA2, NBD-HPC fluorescence, 1 h | inhibition, % at 8.33 µM | 0.51% of 340,000 active; in the data active = inhibition above about 40%
Target sequence (Q9Y4P1 whole entry, looked up): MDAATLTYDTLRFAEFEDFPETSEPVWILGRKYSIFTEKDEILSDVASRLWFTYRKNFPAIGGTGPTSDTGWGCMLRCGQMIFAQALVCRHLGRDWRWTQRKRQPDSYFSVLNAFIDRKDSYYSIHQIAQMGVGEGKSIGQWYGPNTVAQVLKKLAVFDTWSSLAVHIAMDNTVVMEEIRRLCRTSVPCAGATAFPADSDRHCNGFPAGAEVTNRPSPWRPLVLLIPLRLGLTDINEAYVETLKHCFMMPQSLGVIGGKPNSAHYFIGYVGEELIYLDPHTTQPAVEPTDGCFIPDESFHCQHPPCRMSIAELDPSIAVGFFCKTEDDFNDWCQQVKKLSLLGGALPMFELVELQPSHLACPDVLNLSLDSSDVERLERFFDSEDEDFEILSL
N-glyco inh: blocks N-linked glycosylation in D54 reporter cells; D54 ERlucT glycosylation luciferase reporter, 24 h; percent of 100 nM tunicamycin response; 0.23% of 360,000 active; reporter increase, % at 12.5 µM;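 active = mean luciferase reporter signal, scaled so untreated is 0 and the glycosylation-blocking control 100, at or above a set limit in every replicate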;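 note: luciferase carries N-glycosylation sites so blocking glycosylation raises the light; 0% = median of neutral control wells and 100% = median of 100 nM tunicamycin wells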
Vif inh: blocks HIV Vif function; HEK293T cells, Vif self-association by quenched fluorescence, imaging, 24 h; inhibition, % at 7.49 µM; 0.35% of 340,000 active; AID 602346; in the data active = inhibition above about 50%, passing the limit was not always enough
CaV13 ICDI inh: Disruptors of the CACNA1D IQ motif to Ca2+-dependent inactivation inhibitor domain association, primary screening, Förster resonance energy transfer in intact living …; HEK cells, CFP/YFP FRET ICDI-IQ, plate reader, 10 min; percent FRET-ratio fall versus neutral wells; inhibition, % at 12.3 µM; 0.098% of 340,000 active; AID 743397;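 active = mean replicate inhibition of at least 30% and at least 1% of replicates passing that level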;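 note: 0% = median of the neutral control wells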
Numbers without * were called inactive; . = no result given; + = active, no number; ! = not active in a repeat.

SMILES | NSD2 inh | Pemphigus Ab inh | ATG4B inh | N-glyco inh | Vif inh | CaV13 ICDI inh
Cc1ccc(NCCC(=O)c2ccc(Cl)cc2)cc1 | 2 | 97 | 0 | 1 | 5 | -4
CN(C)c1ccc2nc3ccc(=[N+](C)C)cc-3sc2c1 | 62* | 102 | 1 | -16 | -3 | -4
Cc1ccccc1NC(=S)NCc1cccn1C | 2 | 102 | -10 | -1 | 3 | -14
O=C1OC(Nc2cc(Br)cc3cccnc23)c2ccccc21 (stereo not drawn) | 104* | 102 | 2 | 10 | -14 | -5
COc1ccc(C2C3=C(CC(C)(C)CC3=O)N(C)C3=C2C(=O)CC(C)(C)C3)cc1 | -6 | 104 | -4 | 1 | 3 | +
COCCNC(=S)N1CCc2cc(OC)c(OC)cc2C1COc1ccc(F)cc1 (stereo not drawn) | -5 | 94 | -39 | -3 | 0 | -6
COC(=O)c1c(NC(=O)CSc2nnc(CNc3ccc(Cl)cc3)o2)sc(C)c1C | 2 | 111 | -5 | 0 | 72* | .
C#CCOCCOCCOCCNc1nc(N2CCN(C(=O)CCCCCCCCCCNC(=O)[C@H](CCCCN)n3cc(CCO)nn3)CC2)nc(N2CCN(C(=O)CCCCCCCCCCNC(=O)[C@H](CCCN=C(N)N)n3cc(C[C@@H](C)CC)nn3)CC2)n1 | . | 120 | 70* | -11 | 72* | .
OC(COc1cccc2ccccc12)CN1CCOCC1 (stereo not drawn) | -1 | 95 | -6 | 2 | -10 | -5
COc1ccc(C2C3=C(CC(C)(C)CC3=O)N(C)C3=C2C(=O)CC(C)(C)C3)cc1OC | 0 | 114 | -7 | 2 | 0 | -21
NC(=O)c1ccc(-c2ccc(Br)cc2)o1 | 0 | . | -12 | 5 | -5 | -4
COC1=C(Nc2ccc(C)cc2)C(=O)c2ccccc2C1=O | 78* | 95 | 21 | -8 | 3 | -5
Cc1c(CC(=O)NCC(C)C)c(=O)oc2cc3c(cc12)CCC(C)(C)O3 | -3 | 104 | -3 | 2 | -1 | -4
CCOC(=O)c1c(NC(=O)C2COc3ccccc3O2)sc2c1CCN(Cc1ccccc1)C2 (stereo not drawn) | -2 | 96 | -6 | -3 | -8 | -1
CC(=NNC(=O)c1cc(C)oc1C)c1ccc(Br)s1 | -1 | 114 | 3 | -1 | 52* | -3
O=C(NNC(=O)C12CC3CC(CC(Br)(C3)C1)C2)c1ccccc1F | -2 | 115 | -7 | 2 | 22 | -14
O=C(CCN1C(=O)/C(=C/c2cccc(Br)c2)SC1=S)NNC(=O)c1cccnc1 | -1 | 83* | 8 | 2 | 0 | -7
COc1ccc(CNC(=O)N2CCc3ccccc3C2)cc1 | -2 | 109 | 8 | -3 | -1 | -7
COC(=O)Cn1c2nc3ccccc3nc2c2cccc(C)c21 | -2 | 105 | 23 | 4 | -3 | -20
O=C(O)c1oc2ccc(Br)cc2c1-n1cccc1 | 5 | . | 18 | 0 | 0 | -5
O=C(CN1C(=O)C(=O)N(C2CCCC2)C1=O)NCCc1ccc(F)cc1 | 1 | 108 | -4 | -1 | 0 | -5
COc1ccc(Nc2nc3c(C)cccn3c(=O)c2C=NCc2ccccc2)cc1 | -2 | 70* | 5 | -2 | -4 | -6
COc1ccc2[nH]c3c(NCCCOC(C)C)ncnc3c2c1 | 4 | 101 | -4 | -8 | 1 | -10
Cc1ccc(C(=O)NC(=S)NCC(=O)c2ccccc2)cc1 | 10 | -20* | -10 | -1 | 14 | -4
c1ccc(CN(CC2=NCCN2)c2ccccc2)cc1 | . | 14*! | -4 | -2 | 0 | -4
SMILES | NSD2 inh | Pemphigus Ab inh | ATG4B inh | N-glyco inh | Vif inh | CaV13 ICDI inh
COc1cccc2cc(-c3nc4ccccc4[nH]3)c(=O)oc12 | -8 | 84 | 4 | -5 | 2 | -13
Cc1ccc(C)c(NC(=S)NC2CC3CCC(C2)N3Cc2ccco2)c1 (stereo not drawn) | 6 | 80* | 6 | -1 | 5 | -5
COc1ccc(-c2cc(-c3nc4ccccn4c3NCc3ccccc3)ccc2OC)cc1 | . | 97 | 4 | -15 | 77* | -6
CCCCN(C)S(=O)(=O)c1ccc(C(=O)Nc2nnc(CSC)o2)cc1 | 0 | 93 | -9 | 1 | -4 | 0
Cc1cc(C)c(S(=O)(=O)N2CCN(c3ccc([N+](=O)[O-])c(NCC4CCCO4)c3)CC2)c(C)c1 (stereo not drawn) | . | 100 | -3 | -3 | -12 | .
Nc1c2ccccc2nc2ccccc12 | 37 | 103 | 4 | 33*! | -7 | 40*
COc1cccc(-c2cc(C(F)(F)F)nc(-n3cc(C)cn3)n2)c1 | -2 | 99 | -6 | -2 | 89* | -6
CCCCN1CCN(C(=O)c2ccc(CNC(=O)c3cccc(Br)c3)cc2)CC1 | 6 | . | . | . | . | .
Cc1ccn2cc(CCNC(=O)Cc3cccs3)nc2c1 | . | 104 | -3 | -1 | 4 | -4
COc1ccc(/C=C2\CN(Cc3ccccc3)C/C(=C\c3ccc(OC)c(O)c3)C2=O)cc1O | 3 | 93 | 24 | -20 | 59* | -4
O=C(NCc1ccccc1)c1ccc(S(=O)(=O)N2CCCCCC2)cc1 | -1 | 101 | . | -4 | 77* | -5
Cc1cc(C)c(C#N)c(SCC(=O)Nc2nnc(-c3ccccc3)s2)n1 | -4 | 89 | -10 | 1 | 2 | .
COc1cc(OC)cc(C(=O)N(CN2CCCC2=O)c2ccccc2OC)c1 | . | 99 | -6 | 1 | 54* | -9
O=C(NCCN1CCCCC1)c1ccc2c(c1)OCCO2 | -1 | 111 | 2 | -3 | 3 | -6
Cc1ccc(NC(=O)c2cc(S(=O)(=O)N3CCCCC3)ccc2N2CCOCC2)cc1F | -1 | 104 | -15 | -8 | -5 | .
CC(C)CC(=O)NN(C)c1nc(-c2ccccc2)nnc1C(F)(F)F | 1 | 52* | -18 | -2 | -9 | -5
CCOC(=O)C(C)Oc1ccc(C2NC(=O)NC(C)=C2C(=O)Nc2ccccc2C)cc1 (stereo not drawn) | . | 106 | -2 | 3 | -5 | -9
O=C(CSc1ccccc1C(=O)O)c1ccc(Cl)cc1 | -4 | 103 | -3 | -5 | -12 | -17
COCCNCC(=O)Nc1nc(C)cs1 | -1 | 96 | -2 | -1 | 59* | -7
COc1ccc(OC)c(-c2nnc3n2N=C(c2ccc(OC)c(OC4CCCC4)c2)CS3)c1 | . | 95 | -15 | 30* | . | -10
Nc1c(-c2cccs2)cnn1-c1nc(-c2ccc(F)cc2)cs1 | 0 | -16* | 5 | 0 | 0 | -5
CC(C)(CO)NS(=O)(=O)c1ccc2c(c1)oc(=O)c1cc(S(=O)(=O)NC(C)(C)CO)ccc12 | -2 | 92 | -15 | 1 | 1 | -6
O=C(CCCOc1ccccc1)Nc1ccc(Br)cc1 | 8 | 100 | -13 | 4 | . | -5

High-throughput results deposited in PubChem BioAssay by several laboratories.
